Results filed as inconclusive are left out. Unmarked numbers belong to inactive results. Activity calls are given as the source filed them. Calls follow the shape of the dose curve; as a rule, active = well fitted cell-killing curve with a large enough effect; inconclusive = small, poorly fitted or top-dose-only effect, or effect the other way; inactive = no such curve, though single readings can be large or run the other way.
Potency is read from the fitted curve at half-maximal effect.

This test is described as follows: Quantitative High-Throughput drug screen in 47 multiple myeloma cell lines against the NCATS MIPE library collection: XG6_PLB cell viability assay (AID 1919865). Also: nearly all actives have a fitted effect of over 40% in size. Conditions: XG6 myeloma viability, CellTiter-Glo ATP luminescence, 48 h; series mostly up to 45.8 µM; viability (% of control): at the top concentration. An excerpt:
PI: Beverly A. Mock Ph.D.
Laboratory of Cancer Biology and Genetics,
Center for Cancer Research, National Cancer Institute,
National Institute of Health, Bethesda, Maryland
Drug resistance and disease progression are common in multiple myeloma (MM) patients, underscoring the need for new therapeutic combinations. […] We hypothesized that effective combinations would reduce MYC expression and enhance p16 activity. […] These preclinical data identify potentially useful drug combinations for evaluation in drug-resistant MM and reveal potential mechanisms of combined drug sensitivity.
Described herein is the primary MIPE qHTS used to cherrypick compounds. Validated compounds were then further tested for potential synergistic activiy.
[1] Peat TJ, Gaikwad SM, Dubois W, Gyabaah-Kessie N, Zhang S, Gorjifard S, Phyo Z, Andres M, Hughitt VK, Simpson RM, Miller MA, Girvin AT, Taylor A, Williams D, D'Antonio N, Zhang Y, Rajagopalan A, Flietner E, Wilson K, Zhang X, Shinn P, Klumpp-Thomas C, McKnight C, Itkin Z, Chen L, Kazandijian D, Zhang J, Michalowski AM, Simmons JK, Keats J, Thomas CJ, Mock BA. Drug combinations identified by high-throughput screening promote cell cycle transition and upregulate Smad pathways in myeloma. Cancer Lett. 2023 Aug 1;568:216284. doi: 10.1016/j.canlet.2023.216284. Epub 2023 Jun 24. PMID: 37356470; PMCID: PMC10408729.
SEQUENCE No. (e.g., 1, 2, 3, etc.); […] (e.g., Cells, Incubation, Reagent, etc.); VALUE and DESCRIPTION.
1; Cells; 5 uL; white, solid bottom 1536-well Greiner assay plate.
2; Compounds; 23 nL; Kalypsis pin tool (Wako USA) equipped with a 1536-well pin head to transfer to the assay plates.
3; Incubation; 48 hours; 37C incubation.
4; Reagent;5uL; CellTiter Glo (Promega).
5; Detector; 425V; Luminescence; Viewlux PerkinElmer.
NOTES (numbers refer to Sequence numbers above)
1. The cell-based screening methods employed in this study were like those previously published. Briefly, the corresponding myeloma cell lines were screened in 1,536-well plates with 500 cells, 5-uL per well for inhibition of cell viability (assessed by measuring ATP levels with CellTiterGlo).
2. NCATS MIPE 4.0 library of approved and investigational drugs were added using the Kalypsis pin tool. Wells treated with DMSO only for 100% viability and media only for 0% viability were used as controls.
3. The assay plates were covered and incubated for 48 hours in a 37C, 5% CO2 incubator with controlled humidity.
4. After 48 hours, CellTilter-GloTM luminescent substrate mix (Promega) reagent was added to the assay plate and plates we incubated for 5 min at room temperature.
5. Signal was measured as median relative luminescence units on a ViewLux (PerkinElmer) multiplate reader.
[1] Heske CM, Davis MI, Baumgart JT, Wilson K, Gormally MV, Chen L, Zhang X, Ceribelli M, Duveau DY, Guha R, Ferrer M, Arnaldez FI, Ji J, Tran HL, Zhang Y, Mendoza A, Helman LJ, Thomas CJ. Matrix Screen Identifies Synergistic Combination of PARP Inhibitors and Nicotinamide Phosphoribosyltransferase (NAMPT) Inhibitors in Ewing Sarcoma. Clin Cancer Res. 2017 Dec 1;23(23):7301-7311. doi: 10.1158/1078-0432.CCR-17-1121. Epub 2017 Sep 12. PMID: 28899971; PMCID: PMC6636827.
(In ATP-based viability assays light output follows the ATP content of the culture.)
For `O=C(C=Cc1cccnc1)NCCCCC1CCN(C(=O)c2ccccc2)CC1`, the Potency is 74.3 nM (active).

With `Cn1cc(-c2[nH]c3cc(NC(=O)[C@H](N)C4CCCCC4)cc4c3c2C=NNC4=O)cn1`, the Potency was 209 nM (active).

As for `CC=C1NC(=O)[C@H]2CSSCCC=C[C@H](CC(=O)N[C@H](C(C)C)C(=O)N2)OC(=O)[C@H](C(C)C)NC1=O`, the Potency is 23.5 nM (active).

Turning to `COc1ccc(-c2cc3c(C)nc(N)nc3n(C3CCC(OCCO)CC3)c2=O)cn1` (stereo not given), the Potency is 66.2 nM (active).

With `CCCNC(=O)Nc1ccc(Oc2ncnc3cc(OC)c(OC)cc23)cc1Cl`, the “viability (% of control)” value was 112%.

Regarding `Cc1ccc(C(=O)Nc2cccc(C(F)(F)F)c2)cc1-c1ccc2nc(NCCN3CCOCC3)ncc2c1`, the Potency is 3320 nM (active).

For the molecule `CNC(=O)c1c(F)cccc1Nc1nc(Nc2cc3c(cc2OC)CCN3C(=O)CN(C)C)nc2[nH]ccc12`, the Potency was 2350 nM (active).

Take `COc1cc(C(=O)NS(=O)(=O)c2ccccc2C)ccc1Cc1cn(C)c2ccc(NC(=O)OC3CCCC3)cc12`: the Potency was 14800 nM (active).

As for `COc1cccc(Nc2c(C(N)=O)cnc3c(C)cc(S(=O)(=O)c4cccc(C(=O)N(C)C)c4)cc23)c1`, the “viability (% of control)” value is 118% [at 23.2 µM].

With `Cn1cc(-c2ccncc2)c(-c2ccc(OCc3ccc4ccccc4n3)cc2)n1`, the Potency is 5900 nM (active).

Consider `CC(C)(C)c1cc(C(C)(C)C)c(NC(=O)c2c[nH]c3ccccc3c2=O)cc1O`, for which the “viability (% of control)” value is 112%.

In the case of `CC(=O)Nc1nc(C)c(-c2ccc(Cl)c(S(=O)(=O)NCCO)c2)s1`, the Potency was 2090 nM (active).

In the case of `O=C(O)CO.[NH2-].[NH2-].[Pt+2]`, the “viability (% of control)” value was 106%.

With `Cc1[nH]c2ccccc2c1CCNCc1ccc(C=CC(=O)NO)cc1`, the Potency is 148 nM (active).

Turning to `CC(C)c1ccccc1Cc1cc(C(=O)Nc2ccc(S(=O)(=O)c3ccccc3C(C)(C)C)cc2)c(O)c(O)c1O`, the Potency was 7430 nM (active).

As for `Cc1cn2cc(C(=O)N(C)CCO)cc(N[C@@H]3CCOc4cccc(C)c43)c2n1`, the “viability (% of control)” value is 86.5%.

Regarding `COc1cc(C(=O)N2CCC(N3CCN(C)CC3)CC2)ccc1Nc1ncc2c(n1)N(C)c1ccccc1C(=O)N2C`, the Potency is 5260 nM (active).

Take `NCC(=O)Nc1ccc(-n2nc(C(F)(F)F)cc2-c2ccc3c(ccc4ccccc43)c2)cc1`: the Potency was 18700 nM (active).

Turning to `c1cc(-c2cnn3cc(-c4ccc(OCCN5CCCCC5)cc4)cnc23)ccn1`, the Potency was 4180 nM (active).

For `Cc1cc(Nc2nc(N[C@@H](C)c3ccc(F)cc3)c(C#N)cc2F)n[nH]1`, the Potency is 1050 nM (active).

In the case of `CCCCCCCCCC(=O)N[C@@H](Cc1c[nH]c2ccccc12)C(=O)N[C@H](CC(N)=O)C(=O)N[C@@H](CC(=O)O)C(=O)N[C@@H]1C(=O)NCC(=O)N[C@@H](CCCN)C(=O)N[C@@H](CC(=O)O)C(=O)N[C@H](C)C(=O)N[C@@H](CC(=O)O)C(=O)NCC(=O)N[C@H](CO)C(=O)N[C@@H]([C@@H](C)CC(=O)O)C(=O)N[C@@H](CC(=O)c2ccccc2N)C(=O)O[C@@H]1C`, the “viability (% of control)” value was 83.5%.

Regarding `CC1(C)CCC(c2ccc(Cl)cc2)=C(CN2CCN(c3ccc(C(=O)NS(=O)(=O)c4ccc(N[C@H](CCN5CCOCC5)CSc5ccccc5)c(S(=O)(=O)C(F)(F)F)c4)cc3)CC2)C1`, the Potency is 11800 nM (active).

`O=C(O)Cn1nnc(-c2cc(N3CCC(Oc4cc(F)ccc4Br)CC3)no2)n1`: the “viability (% of control)” value was 107%.

Consider `CCS(=O)(=O)c1cccc(-c2cc(C(=O)NC3CCN(C)CC3)c(C)c3[nH]c4ncc(C)cc4c23)c1`, for which the Potency was 833 nM (active).

Take `O=C(O)c1ccc2c(c1)nc(Nc1cccc(Cl)c1)c1ccncc12`: the Potency was 3720 nM (active).

On to `CN1CCC(CNc2ccc3ncc(-c4cccc(OC(F)(F)F)c4)n3n2)CC1`, for which the Potency was 5900 nM (active).

As to `COc1ccc(C(=O)CC2(O)C(=O)Nc3c(Cl)ccc(Cl)c32)cc1` (stereo not given), the Potency was 833 nM (active).

Turning to `Cc1ccc(NC(=O)C2(c3ccc4c(c3)OC(F)(F)O4)CC2)nc1-c1cccc(C(=O)O)c1`, the Potency is 66.2 nM (active).

For the molecule `Nc1ccccc1NC(=O)c1ccc(CNc2nccc(-c3cccnc3)n2)cc1`, the Potency is 2640 nM (active).

For the molecule `CN(C)CC=CC(=O)Nc1cc2c(Nc3ccc(F)c(Cl)c3)ncnc2cc1O[C@H]1CCOC1`, the Potency was 2640 nM (active).

Take `c1ccc2c(CCNc3ccc(Nc4ccncc4)cc3)c[nH]c2c1`: the Potency was 23500 nM (active).

As for `NC1(Cc2ccc(Cl)cc2)CCN(c2ncnc3[nH]ccc23)CC1`, the Potency is 13200 nM (active).

Consider `COC(=O)C[C@](O)(CCCC(C)(C)O)C(=O)O[C@@H]1C(OC)=C[C@]23CCCN2CCc2cc4c(cc2[C@H]13)OCO4`, for which the “viability (% of control)” value was 122%.

For the molecule `CC=CC1=C(C(=O)O)N2C(=O)[C@H](NC(=O)[C@H](N)c3ccc(O)cc3)[C@@H]2SC1`, the “viability (% of control)” value was 92.4%.

On to `Cc1cc(CN2CCN(c3c(Br)cnc4nc(-c5ccc(N6CCN(C)CC6)cc5)[nH]c34)CC2)no1`, for which the Potency is 2350 nM (active).

`CNC(=O)CN1CCC(Oc2cc3c(Nc4cccc(Cl)c4F)ncnc3cc2OC)CC1`: the “viability (% of control)” value was 33.4%.

As for `Nc1ncnc2c1c(-c1cccc(OCc3ccccc3)c1)cn2C1CC(CN2CCCC2)C1` (stereo not given), the Potency was 5260 nM (active).

Regarding `CC(O)C1C(=O)N2C(C(=O)O)=C(SC3CNC(C(=O)N(C)C)C3)C(C)C12` (stereo not given), the “viability (% of control)” value is 82.5%.

Turning to `CN(C)c1nc(Cc2ccc(NC(=O)c3ccc4ccccc4c3)cc2)nc(Cl)c1CC(=O)O`, the “viability (% of control)” value was 97%.

For the molecule `COCCOc1ccc2c(c1)ncn2-c1ccc2cccc(N3CCC(N)CC3)c2n1`, the Potency was 372 nM (active).

For the origin of these results see PubChem BioAssay (NCATS).
